Test [1] deals with Vero E6 infected with SARS-CoV-2. Kind of test: morphology score (similarity to uninfected cells); higher = more like uninfected cells. The following applies: 24 h.
Test [2] has the same test system. Kind of test: SARS-CoV-2 infection rate relative to infected DMSO; higher = more infection, active = 60 or less. The note with it: 24 h.

`Oc1c(I)cc(I)c(O)c1I` [riodoxol] (10 µM) showed a morphology score in test [1] of 0.0583. For the same molecule, the SARS-CoV-2 infection rate in test [2] is 107% (inactive).

As for `C[C@]12CC[C@H]3[C@@H](CCC4=CC(=O)CC[C@@H]43)[C@@H]1CC[C@@H]2O` [Nandrolone] (10 µM), in test [1], the morphology score is 0.24. Further, the SARS-CoV-2 infection rate in test [2] was 89.5% (inactive).

Take `O=C(O)c1ccc(/C=C2\SC(=S)N(c3cccc(C(F)(F)F)c3)C2=O)cc1` (10 µM): in test [1], the morphology score was found to be 0.125. The SARS-CoV-2 infection rate in test [2] was 108% (inactive).

Regarding `CC(C)c1nnc(-c2ccc(-c3ccccc3)nc2)n1-c1cccc2nonc12` (10 µM), the morphology score in test [1] was -0.103. The SARS-CoV-2 infection rate in test [2] is 103% (inactive).

In the case of `O=C(O)c1ccccc1C(=O)Nc1ccc(-c2ccccc2)cc1` [kartogenin] (10 µM), the morphology score in test [1] is 0.214. The SARS-CoV-2 infection rate in test [2] is 97.5% (inactive).

Molecule `NC1CCN(c2c(F)cc3c(=O)c(C(=O)O)cn(C4CC4)c3c2Cl)C1` (stereo not given) [clinafloxacin] (10 µM) returned a morphology score in test [1] of 0.187. Also, the SARS-CoV-2 infection rate in test [2] is 112% (inactive).

Take `CN1C(=O)N(c2cc(Cl)cc(Cl)c2)C(=O)[C@]12CN(Cc1cc(C(=O)O)cs1)C[C@H]2c1ccc(C#N)cc1` (10 µM): in test [1], the morphology score worked out at 0.281. For the same molecule, the SARS-CoV-2 infection rate in test [2] was 92.5% (inactive).

Molecule `Cc1ccc(S(=O)(=O)OCC(=O)Nc2ccc(C(=O)O)c(O)c2)cc1` [STAT3-inhibitor-VI] (10 µM) had a morphology score in test [1] of 0.0369. The SARS-CoV-2 infection rate in test [2] is 110% (inactive).

In test [1], `N#C/C(=C\c1ccc(O)c(O)c1)C(N)=O` [tyrphostin-AG-99] (10 µM) gave a morphology score of 0.0858. Moreover, the SARS-CoV-2 infection rate in test [2] is 106% (inactive).

In turn, `CCn1nc(C2CCN(C(=O)CCO)CC2)nc1-c1cnc(N)c(-c2nnc(C(C)(C)C)o2)n1` (0.833333 µM) returned a morphology score in test [1] of 0.199. The SARS-CoV-2 infection rate in test [2] was 94% (inactive).

Molecule `CCCCCCCCCCCCCCCCCCCCCCCCCCCCO` [1-octacosanol] (10 µM) came in with a morphology score in test [1] of 0.118. Also, the SARS-CoV-2 infection rate in test [2] was 100% (inactive).

`O=C(CCCl)NCCc1ccccc1` [fenaclon] (10 µM): in test [1], the morphology score is 0.0663. Further, in test [2], the SARS-CoV-2 infection rate is 102% (inactive).

On to `CN(C)CCc1c[nH]c2ccc(C[C@H]3COC(=O)N3)cc12` [zolmitriptan] (10 µM), for which, in test [1], the morphology score stood at 0.127. Moreover, in test [2], the SARS-CoV-2 infection rate is 92.5% (inactive).

`COc1ccc([C@@H]2CC(=O)c3c(O)cc(O)cc3O2)cc1O` [hesperetin] (10 µM): the morphology score in test [1] was 0.0387. Also, the SARS-CoV-2 infection rate in test [2] was 107% (inactive).

In turn, `N#C/C(=C1/SC[C@@H](c2ccc(Cl)cc2Cl)S1)n1ccnc1` [luliconazole] (10 µM) returned a morphology score in test [1] of 0.0257. In addition, in test [2], the SARS-CoV-2 infection rate is 104% (inactive).

Take `CCC(CC)(CC(=O)Nc1cccc(/C=C/c2nc(C3CCC3)cs2)c1)C(=O)O` [cinalukast] (10 µM): the morphology score in test [1] was 0.068. Moreover, the SARS-CoV-2 infection rate in test [2] was 105% (inactive).

Turning to `Cc1noc2c1-c1ccccc1C(c1ccc(Cl)cc1)=N[C@H]2CC(N)=O` (10 µM), the morphology score in test [1] is -0.0562. For the same molecule, in test [2], the SARS-CoV-2 infection rate was 108% (inactive).

Take `CC(=O)Nc1ccc(OCC(O)CNC(C)C)cc1` (stereo not given) [practolol] (10 µM): in test [1], the morphology score is -0.0762. The SARS-CoV-2 infection rate in test [2] is 106% (inactive).

In turn, `COc1ccc(NC(=O)c2ccc(-c3ccc(-c4noc(C)n4)cc3C)cc2)cc1OCCN(C)C` (0.833333 µM) returned a morphology score in test [1] of 0.282. The SARS-CoV-2 infection rate in test [2] was 53% (active).

With `CCN(CCCOc1ccc2c(Nc3cc(CC(=O)Nc4cccc(F)c4)[nH]n3)ncnc2c1)CCOP(=O)(O)O` [barasertib] (0.833333 µM), the morphology score in test [1] turned out to be 0.0323. The SARS-CoV-2 infection rate in test [2] was 112% (inactive).

With `Clc1ccc(N2CCN(Cc3c[nH]c4ncccc34)CC2)cc1` (10 µM), in test [1], the morphology score was -0.0196. In test [2], the SARS-CoV-2 infection rate is 108% (inactive).

Molecule `N#C/C(=C\c1cn(-c2ccccc2)c2ccccc12)C(=O)O` (10 µM) yielded a morphology score in test [1] of -0.0582. Further, in test [2], the SARS-CoV-2 infection rate was 99.5% (inactive).

In the case of `CC(C)(C)CC(C)(C)c1cc(Cc2cc(C(C)(C)CC(C)(C)C)cc(-n3nc4ccccc4n3)c2O)c(O)c(-n2nc3ccccc3n2)c1` [bisoctrizole] (10 µM), the morphology score in test [1] is -0.0457. The SARS-CoV-2 infection rate in test [2] is 114% (inactive).

On to `Cc1ccc(C(=O)Nc2ccc(CN3CCN(C)CC3)c(C(F)(F)F)c2)cc1C#Cc1cnc2cccnn12` [ponatinib] (10 µM), for which the morphology score in test [1] amounted to 0.435. The SARS-CoV-2 infection rate in test [2] was 97% (inactive).

Regarding `Cc1cc(O)c(-c2ccc([C@@H](C)CN)cc2)c2c1[nH]c(=O)c1sccc12` (0.833333 µM), the morphology score in test [1] was -0.046. Moreover, the SARS-CoV-2 infection rate in test [2] was 95% (inactive).

`N[C@@H](Cc1ccc(O)cc1)C(=O)NCC(=O)NCC(=O)O` (10 µM): the morphology score in test [1] is -0.0946. The SARS-CoV-2 infection rate in test [2] was 114% (inactive).

In test [1], `CCCCc1oc2ccc(NS(C)(=O)=O)cc2c1C(=O)c1ccc(OCCCN(CCCC)CCCC)cc1` [dronedarone] (0.833333 µM) came in with a morphology score of -0.0676. The SARS-CoV-2 infection rate in test [2] was 116% (inactive).

With `CCCCCCCCCCCCCCOc1ccc(C(=O)O)o1` (0.833333 µM), in test [1], the morphology score was 0.208. Further, the SARS-CoV-2 infection rate in test [2] is 96.5% (inactive).

Regarding `COC(=O)[C@]12CCC(C)(C)C[C@H]1[C@H]1C(=O)C=C3[C@@]4(C)C=C(C#N)C(=O)C(C)(C)[C@@H]4CC[C@@]3(C)[C@]1(C)CC2` [Bardoxolone Methyl] (10 µM), the morphology score in test [1] is -0.259. For the same molecule, the SARS-CoV-2 infection rate in test [2] was 107% (inactive).

As to `Cc1ccc(O)c(N=Nc2ccccc2)n1` (10 µM), the morphology score in test [1] was 0.26. Also, the SARS-CoV-2 infection rate in test [2] was 81% (inactive).

(Values after the supplement of paper PMC13380429.)
